Results on 19 molecules are retold here after PubChem BioAssay (NCATS).

Inconclusive results are not listed. Calls of active or inactive are those of the source. Calls come from the whole dose curve; as a rule, active = well fitted inhibition curve with a large enough effect; inconclusive = small, poorly fitted or top-dose-only effect; inactive = flat fitted curve, though single readings scatter.

For this assay, the target named is Lysine-specific demethylase 5B (Homo sapiens) (UniProt Q9UGL1). The experiment in a line: Optimization screen for KDM5B Histone Demethylases FDH coupled qHTS against the LOPAC library (AID 1347166). Note: 0% is about no effect. The following applies: KDM5B demethylation, FDH-coupled NADH fluorescence (FDH is formaldehyde dehydrogenase); at 57.5 µM (top of the series). In a few lines: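 KDM5BDeltaAP (200nM final) in 50mM HEPES pH 7.5, 0.01% Tween-20 was preincubated with compound for 10 min at room temperature. A substrate mix of 12.5uM H3K4Me3, 25uM a-ketoglutarate, ascorbate, Fe2+, NAD+ and formaldehyde dehydrogenase was then added. NADH fluorescence (340/450 nm) was read initially and after 30 min.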
Chain of Lysine-specific demethylase 5B (Homo sapiens) (Q9UGL1 whole entry, looked up): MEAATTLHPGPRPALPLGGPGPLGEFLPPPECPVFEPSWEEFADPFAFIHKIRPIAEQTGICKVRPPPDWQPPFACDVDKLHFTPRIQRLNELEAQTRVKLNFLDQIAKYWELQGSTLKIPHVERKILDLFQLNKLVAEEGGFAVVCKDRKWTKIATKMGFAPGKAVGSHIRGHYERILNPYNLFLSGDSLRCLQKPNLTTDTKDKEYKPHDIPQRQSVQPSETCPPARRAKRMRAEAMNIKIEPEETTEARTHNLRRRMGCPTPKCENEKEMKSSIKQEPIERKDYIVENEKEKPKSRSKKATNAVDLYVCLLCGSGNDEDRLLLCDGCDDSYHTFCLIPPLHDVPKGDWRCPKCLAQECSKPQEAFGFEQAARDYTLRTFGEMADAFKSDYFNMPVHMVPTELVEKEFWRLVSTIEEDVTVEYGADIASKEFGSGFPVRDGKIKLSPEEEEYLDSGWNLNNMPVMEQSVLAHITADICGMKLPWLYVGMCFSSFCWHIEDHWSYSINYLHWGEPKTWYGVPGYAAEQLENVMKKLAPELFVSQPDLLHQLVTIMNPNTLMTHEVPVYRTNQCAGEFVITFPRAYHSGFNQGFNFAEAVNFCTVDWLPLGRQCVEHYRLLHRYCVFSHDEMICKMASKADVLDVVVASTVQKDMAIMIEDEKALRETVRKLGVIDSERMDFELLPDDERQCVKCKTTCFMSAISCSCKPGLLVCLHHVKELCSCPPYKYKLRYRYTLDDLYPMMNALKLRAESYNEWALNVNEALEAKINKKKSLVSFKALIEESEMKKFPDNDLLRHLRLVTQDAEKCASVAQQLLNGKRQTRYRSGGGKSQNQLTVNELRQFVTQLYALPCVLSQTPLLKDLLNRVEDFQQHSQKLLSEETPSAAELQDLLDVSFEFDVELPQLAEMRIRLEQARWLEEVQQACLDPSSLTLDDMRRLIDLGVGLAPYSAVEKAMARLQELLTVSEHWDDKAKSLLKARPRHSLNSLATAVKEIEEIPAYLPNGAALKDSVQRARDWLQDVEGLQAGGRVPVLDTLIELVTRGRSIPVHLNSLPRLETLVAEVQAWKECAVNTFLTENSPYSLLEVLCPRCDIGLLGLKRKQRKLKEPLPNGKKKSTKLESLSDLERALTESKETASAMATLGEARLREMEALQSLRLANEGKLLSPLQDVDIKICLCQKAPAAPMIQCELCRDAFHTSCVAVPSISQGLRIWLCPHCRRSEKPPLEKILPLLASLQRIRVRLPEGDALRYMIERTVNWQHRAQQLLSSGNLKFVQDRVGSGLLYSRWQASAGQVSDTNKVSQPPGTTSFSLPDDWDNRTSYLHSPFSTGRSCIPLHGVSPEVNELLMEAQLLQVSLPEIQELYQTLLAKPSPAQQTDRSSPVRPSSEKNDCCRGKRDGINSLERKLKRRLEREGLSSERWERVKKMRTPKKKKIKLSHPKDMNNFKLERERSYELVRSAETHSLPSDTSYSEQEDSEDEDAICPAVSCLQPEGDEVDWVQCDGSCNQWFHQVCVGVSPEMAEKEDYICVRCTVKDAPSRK
Background: In qHTS, concentration-response curves come from the screen itself.
On to `O=C1C2C=CC=CC2=NC(=S)N1CCN1CCC(=C(c2ccc(F)cc2)c2ccc(F)cc2)CC1` (centres undefined), for which the activity, negative = inhibition was -6.14% (inactive).
To `CC(=O)SC1CC2=CC(=O)CC[C@]2(C)C2CC[C@@]3(C)C(CC[C@@]34CCC(=O)O4)C12` (some centres undefined) belongs 0.621% (inactive).
To `O=C(O)C1CCNCC1` belongs -5.33% (inactive).
In the case of `OCC1NCC(O)C(O)C1O` (centres undefined), the activity, negative = inhibition is -3.55% (inactive).
As to `NCCCCN`, the activity, negative = inhibition was -1.54% (inactive).
To `N[C@@H](CS(=O)O)C(=O)O` belongs -4.61% (inactive); to `CCN(c1nc(N)c(C(=O)N=C(N)N)nc1Cl)C(C)C`, -3.16% (inactive); to `CC(N)(Cc1ccc(O)cc1)C(=O)O` (centres undefined), 1.49% (inactive).
Turning to `c1ccc(C2CN3CCSC3=N2)cc1` (centres undefined), the activity, negative = inhibition is -3.45% (inactive).
To `COc1ccc(NC(=O)c2ccc(-c3ccc(-c4noc(C)n4)cc3C)cc2)cc1N1CCN(C)CC1` belongs -1.51% (inactive); to `CCCCCCCCCC(=O)NC(CN1CCOCC1)[C@H](O)c1ccccc1` (some centres undefined), -9.31% (inactive); to `N[C@H]1CONC1=O`, -4.96% (inactive).
In the case of `CC(N)=NCCCC[C@@H](N)C(=O)O`, the activity, negative = inhibition is -21.9% (inactive).
As to `CCN(CC)CCCCCCCCOC(=O)c1cc(OC)c(OC)c(OC)c1`, the activity, negative = inhibition is -10.5% (inactive).
To `CC(C)(CO)Cc1cc(C(C)(C)C)c(O)c(C(C)(C)C)c1` belongs -8.2% (inactive); to `O=C1OC(=O)C2C3CCC(O3)C12` (centres undefined), 3.88% (inactive); to `O=C(O)C1CCCNC1` (centres undefined), -0.313% (inactive).
Regarding `N#CC(=C(\N)Sc1ccccc1N)/C(C#N)=C(/N)Sc1ccccc1N`, the activity, negative = inhibition is -5.86% (inactive).
`CC(=O)[C@H]1CCC2C3CC=C4C[C@@H](OS(=O)(=O)O)CC[C@]4(C)C3CC[C@@]21C` (some centres undefined): the activity, negative = inhibition was 0.452% (inactive).
